Source: PubChem (National Center for Advancing Translational Sciences (NCATS))
Most compounds without a hit are left out; they make up all but 1.2% or so of the library.
LmPK inh: LmPK (Leishmania mexicana) enzyme inhibition | Q27686 | Potency, µM (highest dose often 57.5 µM), for the others: at the top dose activity change, negative = inhibition, most hits filed as inhibitors | 290,000 tested, 0.37% active | purified LmPK, Kinase-Glo ATP luminescence, 1 h; further: on the % scale 0 is the no-effect control and ±100 the full control effect
Target sequence (Q27686 whole entry, looked up): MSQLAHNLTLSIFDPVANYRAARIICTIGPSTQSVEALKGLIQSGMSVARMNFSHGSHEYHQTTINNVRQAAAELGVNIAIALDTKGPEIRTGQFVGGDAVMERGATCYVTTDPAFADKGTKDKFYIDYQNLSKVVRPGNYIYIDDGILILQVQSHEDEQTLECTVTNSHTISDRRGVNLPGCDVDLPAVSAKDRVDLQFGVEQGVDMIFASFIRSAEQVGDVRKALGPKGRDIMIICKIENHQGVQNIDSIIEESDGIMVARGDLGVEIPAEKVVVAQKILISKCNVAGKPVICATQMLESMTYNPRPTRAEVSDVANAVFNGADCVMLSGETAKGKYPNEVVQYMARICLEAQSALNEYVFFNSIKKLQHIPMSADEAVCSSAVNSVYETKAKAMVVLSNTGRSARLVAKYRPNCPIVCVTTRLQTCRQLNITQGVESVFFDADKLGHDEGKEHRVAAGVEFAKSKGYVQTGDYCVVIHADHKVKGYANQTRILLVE
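In 50 mM imidazole pH 7.2 with 7 mM MgCl2, LmPK (0.1 nM) turned over PEP (0.5 mM) and ADP (0.1 mM) for 1 h at room temperature. Luciferase read-out of ATP.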
NS1 function inh: inhibitors of influenza NS1 protein function. Potency, µM (highest dose often 46.1 µM), for the others: at the highest dose activity, positive = more growth. AID 2326. 270,000 tested, 0.4% active; calls by dose curve; further: actives are rising curves; nearly all actives have a fitted effect of over 50% in size
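S. cerevisiae expressing influenza A NS1, grown in glucose, washed, then diluted 1:100 into pH 6.0 -URA galactose medium with 23 nl compound. Growth recovery read as OD600; NS1-free strain serves as control.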
AMA1 RON2 block: AMA1-RON2 (P. falciparum) interaction inhibition | 360,000 tested, 0.2% active | AID 720542 | Potency, µM (titrated, usually from 58.2 µM), for the others: at the top dose activity change, negative = inhibition, usual class: inhibitors | AlphaScreen AMA1-biotinylated RON2 peptide binding;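 further: 0% = vehicle wells and -100% = peptide control; nearly all actives have a fitted effect of over 45% in size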
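AMA1 (3D7) with his tag at 25 nM final met compounds first, then biotinylated RON2 peptide at 25 nM; detection used donor plus acceptor beads, 10 µg/mL apiece, read by AlphaScreen after 30 min at room temperature.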
FBPA Giardia inh: Giardia lamblia aldolase inhibition | A8B2U2 | purified Giardia FBPA | Potency, µM (titrated, usually from 59.6 µM), for inactives: at the highest dose activity, negative = inhibition, most hits filed as inhibitors | 290,000 tested, 0.71% active; further: on the % scale 0 is the no-effect control and ±100 the full control effect; nearly all actives have a fitted effect of over 55% in size
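40 nM FBPA preincubated 10 min at RT with compound (up to 57.5 uM final), then substrate plus GAPDH/TPI/NAD/arsenate coupling and diaphorase/resazurin added. Fluorescence read after 20 min at RT, 525/598 nm.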
TbPYK inhibitor: T. brucei pyruvate kinase inhibition; Q57TT1; AID 624173; 410,000 tested, 0.12% active; TbPYK enzyme, Kinase-Glo Plus ATP luminescence, 45 min; Potency, µM (series often up to 76.8 µM), without a hit: top-dose activity, negative = inhibition, most hits filed as inhibitors; further: on the % scale 0 is the no-effect control and ±100 the full control effect; nearly all actives have a fitted effect of over 50% in size
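TbPYK + substrate in 50 mM TEA pH 7.2, 100 mM KCl, 10 mM MgCl2, 0.05% BSA, 0.01% Tween-20; cpd pinned; ADP 130 uM final; 45 min RT; Kinase-Glo Plus 10 min; luminescence endpoint.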
* = called active by the depositor; u = inconclusive; x = no result shown; [ ] = remark or other dose. Unless noted, the call rests on the fitted dose curve; in most records, active means well fitted curve in the direction sought with a large enough effect; inconclusive means small, poorly fitted or top-dose-only effect, or another doubt; inactive means no such curve, though single readings can be large; an effect the other way counts as inactive or inconclusive. Potency means the concentration at half of the fitted maximal effect.

SMILES | LmPK inh | NS1 function inh | AMA1 RON2 block | FBPA Giardia inh | TbPYK inhibitor
Cc1ccc(S(=O)(=O)Nc2c(Cl)c(Cl)c(O)c3ccccc23)cc1 | 6.31µM* | -122.1% | x | -9.9% | x
CCCCn1c(CNC(=O)c2ccc(OC)cc2)nnc1SCC(=O)Nc1ccccc1 | x | x | x | x | -1.8%
COc1ccc(N2CCN(Cc3cc4c(cc3O)CCC4)CC2)cc1 | 5.8% | 7.7% | 15µM* | 1.2% | -1.0%
CCN(C(=O)Nc1cn(CC(C)C)c(=O)c2ccccc12)c1cc(C)ccc1C | x | x | x | x | -5.1%
CN(C)c1ccc(C(C(=O)NCC2CCCO2)N(C(=O)c2snc(C(N)=O)c2N)c2ccccc2)cc1 (stereo unspecified) | -10.2% | -3.9% | -8.3% | x | 0.0%
O=Cc1ccc2ccc3cccnc3c2n1 | 5.2% | -58.4% | -79.9% | 10.8% | 35.3%
c1cnc2c(c1)ccc1cccnc12 | -7.9% | -44.1% | -10.8% | 19.9µM* | -5.5%
COc1cc2c(cc1NCc1ccc3c(c1)OCO3)oc1ccccc12 | 5.2% | 9.2% | 31.6µM* | -1.3% | 0.7%
O=C(NC1CCCC1)c1sc(=S)n2c1[nH]c(=O)c1ccccc12 | 22.4µM* | -64.5% | 8.5% | -6.0% | -2.9%
Clc1ccc(-c2nc3ccncc3[nH]2)cc1 | 14.1µM* | -8.3% | -20.5% | -5.3% | -24.4%
COC(=O)N1CCC2(CCN(Cc3ccc(C#N)cc3)CC2)CC1 | x | x | x | 2.5% | -0.9%
CC(=O)OC[C@@H]1O[C@@H](O/N=C2/C[C@@H](O)[C@@H](O)[C@@H]3[C@@H]4C(=O)N([C@@H](C)c5ccccc5)C(=O)[C@H]4CC[C@@H]23)[C@H](OC(C)=O)[C@H](OC(C)=O)[C@@H]1OC(C)=O | x | x | x | 2.6%[12.9 µM] | x
Cc1ccccc1NC(=O)c1ccccc1-c1ccccc1 | -6.7% | -20.5% | 7.8% | 9.5% | -2.8%
C=CCN=C1NN=C(c2ccc3c(c2)OCCO3)CS1 | 10µM* | x | 12.2% | -23.5% | -14.6%
O=C(O)COc1ccccc1/C=N/NC(=O)CSc1nnc(SCc2ccc(Cl)cc2)s1 | 16.9% | 11.9% | 3.8% | -5.7% | 5.2%
CC(=O)C1CCC2C3CC(C)C4=CC(=O)CC[C@@]4(C)C3C(O)C[C@@]12C (stereo partly specified) | x | x | x | 5.6% | x
COc1ccc2c(c1)-c1c(sn(-c3ccc(OC)c(OC)c3)c1=S)C(C)(C)N2 | -2.3% | -12.5% | u | -10.0% | -5.9%
C=CC(=O)Nc1cccc(Oc2ccnc3[nH]ccc23)c1 | x | x | 25.1µM* | x | 6.2%
CC(=O)Nc1ccc(S(=O)(=O)N2CCc3nc(COc4ccccc4)c4c(c3C2)CO[C@@H](C)C4)cc1 | -5.5%[11.5 µM] | x | x | 9.8%[12.9 µM] | x
CCCCNC(=O)c1ccc2c(c1)ncn2C1CCCC1 | 6.6% | -4.0% | -6.4% | 0.2% | -5.5%
CCC1CCC2(CC1)NC(CO)(CO)CO2 (stereo unspecified) | -1.1% | -6.3% | -2.9% | -5.1% | 8.7%
COc1ccccc1-c1nn2c(-c3ccccc3Cl)nnc2s1 | 7.5% | 12.6µM* | x | 3.4% | x
N#Cc1ccc(C=NN2CCCCCC2)cc1 | x | x | 28.2µM* | x | -0.1%
CCCc1ccc(C(=O)O/N=C(\N)c2ccccn2)cc1 | 15.8µM* | -105.5% | 33.1% | 13.0% | u
c1ccc(C2=NNC(=NCc3ccc4c(c3)OCO4)SC2)cc1 | -1.3% | 10.4% | 21.1% | 5.6% | -9.4%
SMILES | LmPK inh | NS1 function inh | AMA1 RON2 block | FBPA Giardia inh | TbPYK inhibitor
CCc1cc(-c2n[nH]c(=S)n2C(C)c2ccccc2)cs1 (stereo unspecified) | 14.1µM* | 10.5% | 21.9% | 15.9% | -66.6%
CCc1nnc(NC(=O)CN2CCN(c3cccc(OC)c3)CC2)s1 | 4.9% | 3.5% | 12.7% | -24.7% | 6.1%
OCCC1CN(Cc2ccccc2O)CCN1CCCc1ccccc1 (stereo unspecified) | 0.8% | -25.2% | -1.9% | 1.9% | 0.6%
Cn1c(-c2sccc2OCc2ccc(Cl)cc2Cl)n[nH]c1=S | u | x | 56.3% | 2.0% | 3.55µM*
O=C(CSc1ncc2c(n1)-c1cc(Cl)ccc1N(Cc1ccccc1)S2(=O)=O)NCCc1ccccc1 | x | x | x | x | -7.9%
CCc1ccc(S(=O)(=O)Nc2cc(SCC(=O)O)c(O)c3ccccc23)cc1 | u | -9.6% | u | 4.46µM* | u
CC(C)S(=O)(=O)c1csc(C(=O)Nc2ccc(F)cc2)c1N | 14.1µM* | 1.0% | -26.2% | -8.6% | -11.6%
COc1cc2ccc(=O)oc2c(O)c1O | x | x | 40.8% | 25.1µM* | u
O=Cc1ccc(O)cc1O | -10.9% | -14.5% | 22.0% | 4.5% | -6.7%
O=c1c2oc3ccccc3c2n(Cc2ccccc2)c(=O)n1Cc1ccc2c(c1)OCO2 | x | x | x | x | -0.3%
COc1ccccc1N1CCN(C(c2cc3ccc(C)cc3[nH]c2=O)c2nnnn2C2CCCC2)CC1 (stereo unspecified) | 4.7% | 1.7% | 7.0% | 28.2µM* | -3.5%
O=C1C(NS(=O)(=O)c2ccc(Cl)cc2)=C(N2CCCCC2)C(=O)c2ccccc21 | -14.1% | -10.1% | 11.2µM* | u | 10.1%
COc1nc(-c2ccccc2)ccc1-c1noc(-c2ccccc2Br)n1 | x | x | x | x | -3.4%
CCN(Cc1ccccc1)c1cc2c(c3c1ccn3C)C1CCC2C1 (stereo unspecified) | x | x | 20µM* | x | -4.3%
CC(=O)OC1CC(OC(C)=O)[C@]2(C)C(CC(=O)[C@]3(C)C2CC[C@@]2(C)C(C(=O)O)OC(=O)C4OC423)C1(C)C (stereo partly specified) | x | x | x | -0.1% | x
O=C(COC(=O)c1cccnc1Cl)c1ccc(OC(F)F)cc1 | 15.8µM* | x | 1.3% | -1.3% | -1.2%
CCNC(=O)[C@H]1CCCN1C(=O)[C@H](CCCN=C(N)N)NC(=O)[C@H](CC(C)C)NC(=O)[C@H](CC(C)C)NC(=O)[C@@H](Cc1ccc(O)cc1)NC(=O)[C@H](CO)NC(=O)[C@@H](Cc1c[nH]c2ccccc12)NC(=O)[C@H](Cc1cnc[nH]1)NC(=O)[C@@H]1CCC(=O)N1 | x | x | x | x | -5.9%
C=CCn1c(-c2cccn(Cc3cccc(Cl)c3)c2=O)n[nH]c1=S | -0.7% | 10.8% | 44.2% | -14.8% | 8.91µM*
COc1ccc(-c2n[nH]c(=S)n2Cc2ccccc2)cc1OC | u | 0.5% | 84.3% | 29.3% | u
O=C1c2ccccc2C(=O)c2c1cccc2N(CCO)CCO | -12.3% | 6.8% | -22.2% | -25.2% | -7.0%
O=C(O)c1ccc(N=Nc2c(O)ccc3ncccc23)cc1 | -8.7% | -46.4% | 6.31µM* | u | -10.4%
CCN(CC)c1ccc(N)cc1 | x | x | 11.2µM* | x | -3.4%
Cc1ccc2c(c1)CC1(CN2C)C(=O)OC2(CCCCC2)OC1=O | 14.1µM* | -15.8% | -8.0% | u | -0.1%
O=C(Nc1ccc2nsnc2c1)N1CCCCCC1 | -9.6% | -6.0% | 5.4% | -26.4% | 11.1%
Cc1cccc(CN2C(=O)N/C(=C/c3ccc(C)s3)C2=O)c1 | 7.3% | -6.5% | 0.5% | 0.0% | u
COc1ccc(OC)c(CCNC(=O)c2cnn(-c3ccccc3)c2C2CCN(C(=O)OC(C)(C)C)CC2)c1 | x | x | x | x | -0.2%[15.4 µM]
Nc1cnccc1C(=O)O | -7.4% | x | 4.8% | 12.6µM* | -5.0%
COc1ccc2c(c1OC)C(=O)N(c1cccc(C)c1)C2 | 14.1µM* | -36.5% | -1.4% | 1.2% | -15.9%
Fc1ccc(-c2nc(-c3cnccn3)no2)c(Cl)c1 | u | -4.7% | -13.7% | 4.8% | -13.2%
